Measurements: PubChem BioAssay (NCI)
The panel holds about 83,000 compounds, 20% with a hit somewhere; the sample as a whole holds those more often.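 Note: values are percent growth. 100 is the growth of untreated cells, values between 100 and 0 indicate rising inhibition; between -100 and 0 indicates cell death.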 Values without a mark were called inactive. Activity calls are given as the source filed them. How the source made its calls: active means growth percent below 10; inactive means the rest.

Columns and labels:
Experiment in all cases: NCI-60 one-dose screen, 48 h (100 = growth as untreated, 0 = no growth, -100 = all killed)
[1] = system: HT29 colon; conditions: 10 µM unless noted
[2] = system: SNB-75 CNS; conditions: 10 µM unless noted
[3] = system: SNB-19 CNS; conditions: 10 µM unless noted
[4] = system: U251 CNS; conditions: 10 µM unless noted
[5] = system: PC-3 prostate; conditions: 10 µM unless noted
[6] = system: SK-MEL-5 melanoma; conditions: 10 µM unless noted
[7] = system: UACC-62 melanoma; conditions: 10 µM unless noted
[8] = system: LOX IMVI melanoma; conditions: 10 µM
[9] = system: SK-MEL-28 melanoma; conditions: 10 µM unless noted
[10] = system: SK-MEL-2 melanoma; conditions: 10 µM unless noted
[11] = system: EKVX NSCLC; conditions: 10 µM unless noted
[12] = system: SN12C renal; conditions: 10 µM unless noted
[13] = system: UO-31 renal; conditions: 10 µM unless noted
[14] = system: TK-10 renal; conditions: 10 µM unless noted
[15] = system: ACHN renal; conditions: 10 µM unless noted
[16] = system: CAKI-1 renal; conditions: 10 µM unless noted
[17] = system: A498 renal; conditions: 10 µM unless noted
[18] = system: CCRF-CEM leukemia; conditions: 10 µM unless noted
[19] = system: MOLT-4 leukemia; conditions: 10 µM unless noted
[20] = system: HCT-15 colon; conditions: 10 µM unless noted

| SMILES | growth [1] | growth [2] | growth [3] | growth [4] | growth [5] | growth [6] | growth [7] | growth [8] | growth [9] | growth [10] | growth [11] | growth [12] | growth [13] | growth [14] | growth [15] | growth [16] | growth [17] | growth [18] | growth [19] | growth [20] [%] |
| --- | --- | --- | --- | --- | --- | --- | --- | --- | --- | --- | --- | --- | --- | --- | --- | --- | --- | --- | --- | --- |
| O=C1Nc2ccc(Br)cc2C1=O | 100% | 92.7% | 101% | 98.5% | 92.8% | 101% | 90.4% | 87.4% | 108% | 117% | 101% | 97% | 78.9% | 131% | 101% | 100% | 107% | 93.5% | 95.9% |  |
| O=C(NNc1ccccc1)OCc1ccccc1 |  | 114% | 97.5% | 80.4% |  | 101% | 28.1% | 20.8% | 105% | 86.1% | 91% | 84.9% | 56.8% | 90% | 50.2% |  | 86.1% | 22% | 26.9% | 73 |
| Nc1cc(-c2ccccc2)ccc1O |  | 105% | 98.5% | 101% |  | 118% | 88% | 90% | 93.3% | 120% | 96.4% | 104% | 93.4% | 127% | 104% |  | 93% | 37.2% | 25.1% | 93.3 |
| Oc1ccc2ccccc2c1N=Nc1ccccn1 |  | 59.1% | 53.4% | 30.5% |  | 23.7% | 29.8% | 6.2% (active) | 40.7% |  | 22.2% | 35.4% | 33.1% | 6% (active) | 11.9% | 11.7% | 79.9% |  | 11.4% | 26.9 |
| Cc1cc(N/N=C/c2ccccn2)nc2ccccc12 | 20.3% | 30.8% | 24.6% | 4.92% (active) | 28.3% | -43.7% (active) | -46.5% (active) | 4.97% (active) | 18.1% | 50.2% |  | 17.4% | -8.77% (active) | 34.1% | 0.182% (active) | -8.9% (active) | 27.7% | 2.52% (active) | 5.97% (active) |  |
| CC1=CC(=NC(=O)CBr)C=C/C1=N\S(=O)(=O)c1ccccc1 |  | 67.6% | 98.2% | 67.3% | 77.5% | 57.1% | 66.7% | 9.2% (active) | 73.1% |  |  | 14.1% | 73.1% | 79.2% | 46.9% |  | 97.2% | 12.2% | 43.7% | 36.6 |
| Cc1nc([N+](=O)[O-])c(Sc2nncc(-c3ccccc3)n2)n1C |  | 76.6% | 116% | 79.4% | 98.1% | 96% | 82.2% | 82.2% |  | 95.4% | 79.7% |  | 60.3% | 74.4% | 62.6% | -3.06% (active) | 107% | 45.1% | 65.7% | 68 |
| CCCCCCCCCCCC[S+](C)CC(=O)[O-] (configuration not stated) |  | 29.7% |  | 43.7% | 25% | -62.3% (active) | 31.8% | 32.9% | 62.9% | 51.7% | 22.2% | 13.7% |  | 20.6% | 61.4% | 38.7% | 95.4% | 11.9% | 32.9% | 84.6 |
| CCCCCCCCc1cc(Cl)c(O)c(Cl)c1 |  | 98.4% | 93.2% | 101% |  | 108% | 99.5% | 95.6% | 112% |  | 98.9% |  | 97.2% | 113% |  | 89.6% | 108% | 111% | 98.2% | 115 |
| NC1=C(Br)C(=O)c2ncccc2C1=O | 49.1% | -84.2% (active) | -86.7% (active) | -82.2% (active) | 11.9% | -98.3% (active) | -96.3% (active) | -71.2% (active) | -87.4% (active) | -54.1% (active) | -14.2% (active) | -84.8% (active) | -96.8% (active) | 79.1% | -7.81% (active) | -81.2% (active) | 113% | 10.5% |  |  |
| CCCCCCCCCCCCN1C(C)=CS/C1=C\C=C\c1scc(C)[n+]1CCCCCCCCCCCC |  | 34.3% | 40.2% |  | 3.86% (active) | -83.9% (active) | 5.41% (active) | 25.9% | 47.2% | 1.51% (active) |  |  | 62.6% | 11.9% | 38.6% | 27.5% |  | 20% | 11.1% | 56.6 |
| c1ccc(-c2cccc(-c3ccccn3)n2)nc1 |  | 49% | 27.9% | 14.5% |  | -50.8% (active) | 3.51% (active) | -0.708% (active) | 33% | 16.6% | 15.8% | 10.5% | 9.63% (active) | 32.9% | 14% |  | 44.2% | 5.02% (active) | 3.3% (active) | 28 |
| Cc1onc(-c2ccccc2)c1C(=O)N/N=C/c1cc(Cl)cc(Cl)c1O | 42.2% | 61.4% | 43.8% | 25% | 46.2% | 9.32% (active) | 10.9% | 11.2% | 51.3% | 37.7% |  | 33.1% | 1.5% (active) | 40.1% | 22.1% | 8.2% (active) | 81.2% | 21.9% | 19.2% |  |
| CCCCCCCCCCCC[n+]1ccc2ccccc2c1 | 0.914% (active) | -21% (active) | -19.8% (active) | -53.5% (active) | -34.1% (active) | -93.7% (active) | -62.1% (active) | -75% (active) | -28.6% (active) | -24.7% (active) | -4.82% (active) | -18.4% (active) | -23.8% (active) | -46.7% (active) | 13% |  | 77.6% | 3.12% (active) | -25.9% (active) |  |
| Cc1cc(Br)c2nsnc2c1[N+](=O)[O-] |  | 50.1% | 52.9% | 36.9% | 49% | 54.1% | 56.5% | 8.37% (active) | 63.3% |  | 106% | 29.4% | 40.2% | 36% | 36.2% |  | 99.2% | 20.1% | 39.4% | 27.4 |
| O=[n+]1c2ccccc2n([O-])c2cc(Cl)ccc21 |  | 50.7% | 94.2% |  | 50.2% |  | 81% |  | 99.2% |  |  |  | 55.7% | 102% | 20.7% | 19.3% | 81.6% | -6.38% (active) | -30.4% (active) | 43.7 |
| COc1cccc2c1C(=O)c1c(O)c3c(c(O)c1C2=O)C[C@@](O)(C(=O)CO)C[C@@H]3OC1CC(OC(C)=O)C(OC(C)=O)C(C)O1 (some centres not stated) | -59% (active) | -30.9% (active) | -8.8% (active) | -42.9% (active) | 5.51% (active) | -100% (active) | -87.8% (active) | -75.4% (active) | -8.16% (active) | -0.534% (active) | 30.5% | -6.25% (active) | -38.2% (active) | -36.3% (active) | -92.2% (active) | -40.5% (active) | -19.1% (active) | -48.6% (active) |  |  |
| O=[N+]([O-])c1ccc2c(c1)Cc1ccccc1-2 |  | 88.9% | 94.9% | 90.9% |  | 97.7% | 91.6% | 100% | 110% |  | 61.1% | 101% | 82.9% |  | 94.2% | 99% | 82.4% | 91.4% | 86.2% | 91 |
